Measurements: PubChem BioAssay AID1240 (Sanford-Burnham Center for Chemical Genomics, 2008)
In all, about 50,000 compounds went through this assay and about 800 (1.6%) showed an effect of 50% or more. What follows is part of a selection rich in strong results, with near analogues and random picks from the rest.

Biological target: Bcl-2-like protein 10 (Homo sapiens) (UniProt Q9HD36)
Test: Phenotype converters, Bcl-B/TR3 peptide binding displacement, primary biochemical FP (AID 1240);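 note: 0% = Bcl-B with tracer peptide and DMSO and 100% = tracer peptide lacking Bcl-B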
Settings: GST-Bcl-B / FITC-TR3 peptide fluorescence polarization; stronger effect = higher value; compound at 3.75 mg/L

Sequence of Bcl-2-like protein 10 (Homo sapiens) (Q9HD36 whole entry, looked up): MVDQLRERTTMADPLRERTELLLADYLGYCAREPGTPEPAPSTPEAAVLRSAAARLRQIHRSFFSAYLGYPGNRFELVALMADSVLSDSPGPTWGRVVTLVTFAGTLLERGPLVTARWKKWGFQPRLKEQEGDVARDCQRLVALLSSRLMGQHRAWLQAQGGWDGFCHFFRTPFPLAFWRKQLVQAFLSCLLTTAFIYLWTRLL

Row | SMILES | displacement [%]
1 | O=C1c2ccccc2C(=O)c2c(NCCO)ccc(NCCO)c21 | 46.4
2 | COC(=O)c1ccc(C(=O)OC)c(NC(=O)CC(c2ccccc2)c2ccccc2)c1 | 63.5
3 | O=C(/C=C\Nc1ccc([N+](=O)[O-])cc1Br)c1ccc2c(c1)OCO2 | 3
4 | OC(CNCc1ccccc1)(c1ccccc1)c1ccc(Cl)cc1 (centres undefined) | -9.4
5 | COc1ccc(/C=C2/SC(=O)NC2=O)c(OC)c1 | 4.9
6 | COc1ccccc1NC(=O)C(=O)NCC(C)C | 9.1
7 | C/C(=N\N=C1\NC(=O)C(CC(=O)NCc2ccccc2)S1)C(C)C (centres undefined) | 0.3
8 | N=C(SC1CC(=O)N(c2ccccc2Cl)C1=O)N1N=C(c2cccs2)CC1c1ccc(Br)cc1 (centres undefined) | 1.4
9 | O=C(CN1C(=O)/C(=C/c2cccc(Br)c2)SC1=S)Nc1cccnc1 | 9.6
10 | Cc1cccc(OCC(=O)Nc2ccccc2Cl)c1C | -1.5
11 | CCC(=NCc1ccccc1)c1c(C(F)(F)F)[nH]n(-c2nc3ccccc3s2)c1=O | -13.5
12 | COc1ccc(N2C(=O)NC(=O)/C(=C/c3ccc(Sc4ccc(C)cc4)o3)C2=O)cc1 | 125
13 | Cc1cccc(OCCOc2ccccc2/C=C2/SC(=S)N(C)C2=O)c1 | -0.4
14 | Cc1ccc(Cl)c(OCC(O)Cn2c(C)nc3ccccc32)c1 (centres undefined) | -11.5
15 | CCOc1cccc(C(=O)Nc2ccc(-c3nc4cc(Cl)ccc4o3)cc2)c1 | 81.3
16 | Cc1ccc(C(=O)/C=C2\C(=O)Nc3ccccc32)cc1 | 6.7
17 | COc1ccc(C(=O)/C=C\Nc2ccc(Cl)cn2)cc1 | -23.9
18 | O=C(NCCN1CCOCC1)c1sc2ccccc2c1Cl | -3.6
19 | COC(=O)c1cc(NC(=O)COc2ccccc2[N+](=O)[O-])cc(C(=O)OC)c1 | 13
20 | O=C(NCC1CCS(=O)(=O)C1)OC1CCCCC1 (centres undefined) | 2
21 | COc1cc(/C=c2\sc3nc4ccccc4n3c2=O)cc(I)c1OCCOc1cccc(C)c1 | 10.9
22 | Cc1ccc(C(=O)O)cc1N1C(=O)c2ccccc2C1=O | 7
23 | CCCCOc1cccc(NC(=O)c2cccc([N+](=O)[O-])c2C)c1 | 5

Row | SMILES | displacement [%]
24 | CCOC(=O)C1=C(C)N=c2s/c(=C\c3ccc([N+](=O)[O-])cc3)c(=O)n2C1c1ccc(Cl)cc1 (centres undefined) | 9.2
25 | Cc1ccc(C(=O)Nc2ccc(S(=O)(=O)N3CCc4ccccc43)cc2)cc1 | 1.6
26 | COc1cc(C(=O)N2CCN(C)CC2)c([N+](=O)[O-])cc1OC | -0.1
27 | CCCC1=NN2C(=N)/C(=C/c3ccc(-c4ccc(C(=O)OCC)cc4)o3)C(=O)N=C2S1 | 164
28 | CCCOc1cccc(C(=O)Nc2ccc3c4c(cccc24)CC3)c1 | 88.7
29 | OCCNCCOc1cccc(Cl)c1Cl | 2.8
30 | CCCOc1ccc(C=C2C(=O)N(C)C(=O)N(C)C2=O)cc1OC | 1.3
31 | Cc1ccc2oc(-c3cc(N)ccc3O)nc2c1 | 5.4
32 | COc1ccc(-n2nc3cc(C)c(NC(=O)c4cccnc4)cc3n2)cc1 | 5.1
33 | COc1cccc(/C=C2\SC(=S)N(C3CCCCC3)C2=O)c1O | -3.3
34 | O=C1/C(=C/c2ccc(-c3cccc([N+](=O)[O-])c3)o2)SC(=S)N1Cc1ccco1 | 9.9
35 | N#C/C(=C/c1ccc(-c2cc(Cl)ccc2Cl)o1)C(=O)O | 2
36 | COc1cc([N+](=O)[O-])ccc1-c1ccc(/C=C2\C(=O)NC(=O)N(c3ccc(C)c(C)c3)C2=O)o1 | 75.5
37 | CCOc1cccc(NC(=O)/C(C#N)=C/c2cn(CC(=O)Nc3ccccc3)c3ccccc23)c1 | 104
38 | CCCCOc1ccc(/C=C2\SC(=S)N(CCC(=O)OC)C2=O)cc1OC | 54.1
39 | Cc1cc(/C=C2\C(=O)NC(=O)N(C)C2=O)c(C)n1-c1ccc(N(C)C)cc1 | 124
40 | O=C(C1CCCC1)N1CCN(c2ccc(F)cc2)CC1 | -0.9
41 | CC(C)CN1C(=O)/C(=C/c2cccc3ccccc23)SC1=S | 8.3
42 | CCOc1ccccc1/C=N/Nc1nnc(-c2ccccc2)c(=O)[nH]1 | -10.7
43 | Cc1ccsc1/C=C(\C#N)c1nc(-c2cccc([N+](=O)[O-])c2)cs1 | 147
44 | COc1ccc(-n2c(SCC(=O)Nc3ccc(C)cc3)nc(O)c(Cc3ccccc3)c2=O)cc1 | 22.8
45 | COC(=O)c1sc(NC(=O)c2c(-c3c(Cl)cccc3Cl)noc2C)c(C#N)c1C | 3.1
46 | O=C(Nc1ccc(-c2nc3ncccc3o2)cc1)c1cccc(OCc2ccccc2)c1 | 110

Row | SMILES | displacement [%]
47 | COc1c(Cl)cc(Cl)cc1/C=C1\SC(NC(C)=O)=NC1=O | 74.7
48 | C=CCN1C(=O)/C(=C\c2cn(Cc3ccc([N+](=O)[O-])cc3)c3ccccc23)C(=O)NC1=S | 87.4
49 | COc1ccc(/C=C2\C(=O)NC(=O)N(c3cccc(Br)c3)C2=O)c(C)c1 | -5.7
50 | CCOC(=O)c1ccccc1NC(=O)CN(c1ccc(Br)cc1)S(C)(=O)=O | -5
51 | CC(C)c1ccc(N2C(=O)NC(=O)/C(=C/c3ccc(O)c(O)c3)C2=O)cc1 | -20.3
52 | O=C(/C=C/c1cccc(C(F)(F)F)c1)Nc1ccccc1[N+](=O)[O-] | 7
53 | O=C(Nc1ccc(S(=O)(=O)N2CCc3ccccc32)cc1)c1ccc(-c2ccccc2)cc1 | 89.5
54 | CC1CC(C)CN(S(=O)(=O)c2ccc(F)cc2)C1 (centres undefined) | -9
55 | O=C1C=CC(=O)N1c1ccc(Cl)cc1[N+](=O)[O-] | -9
56 | N#Cc1c(-c2ccc(O)cc2)c(C#N)c2nc3ccccc3n2c1N | 12.5
57 | O=C1/C(=C/c2ccccc2)SC(=S)N1c1ccccc1Cl | -7.4
58 | O=C(N/N=C/c1ccccc1Cl)c1ccccn1 | -9.6
59 | CC(C)(CNC(=O)c1cccnc1)CNC(=O)c1cccnc1 | 7.9
60 | CCOC(=O)C1=C(C)N=c2s/c(=C\c3ccc(Br)o3)c(=O)n2C1c1ccc(F)cc1 (centres undefined) | 11.2
61 | O=C(CCN1C(=O)/C(=C/c2ccc(Cl)cc2)SC1=S)Nc1nccs1 | 14.9
62 | COc1ccc(OC)c2c1C(=O)c1ccccc1C2=O | 101
63 | O=C1C(=O)N(c2nncs2)C(c2ccc(F)cc2)/C1=C(\O)c1ccccc1 (centres undefined) | 13.6
64 | COc1cc(/C=C2\C=C(c3ccc(Cl)cc3)OC2=O)c([N+](=O)[O-])cc1OC | -11.8
65 | COc1ccc(S(=O)(=O)N(CC(=O)N2CCN(c3ccccc3)CC2)c2ccc(C)cc2)cc1OC | 6.1
66 | CCOC(=O)c1c(-c2ccc(C)cc2)csc1NC(=O)C(C)(C)C | 7.5
67 | CC(=O)Nc1ccc(S(=O)(=O)/N=C2\C=CC(=O)c3ccccc32)cc1 | 22.2
68 | O=C(NCCN1CCCC1=O)Nc1ccccc1 | 10.9
69 | CC(=O)NC1=NC(=O)/C(=C\C=Cc2ccccc2)S1 | -42.4
